# VDR inh – Inhibitors of the vitamin D receptor (VDR): qHTS; Vitamin D3 receptor (Homo sapiens), P11473; VDR-SRC2-3 peptide fluorescence polarization, 2 h; Potency, µM, without a hit: max response, negative = inhibition, hits mostly inhibitors; actives 0.93% (n = 400,000); AID 504847, 2011
#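 Fluorescence polarization assay of small-molecule disruption of VDR binding to coregulator peptide SRC2-3. Compounds and controls pin-transferred, then read after 2 h incubation at ambient room temperature.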
# Sfp PPTase inh – qHTS Assay for Inhibitors of Bacillus subtilis Sfp phosphopantetheinyl transferase (PPTase) | Potency, µM, without a hit: largest response in the series, negative = inhibition, actives largely listed as inhibitors | actives 3.5% (n = 310,000) | Biochemical Sfp PPTase activity, qHTS;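 further: the enzyme is Sfp with the accession as filed and its product quenches rhodamine fluorescence; 0% = enzyme reaction without inhibitor and -100% = no enzyme wells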
#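 Fluorescence-quenching assay: 15 nM Sfp-PPTase preincubated 15 min at room temperature with compound, then 5 uM rhodamine-CoA and 12.5 uM BHQ-2-labelled YbbR peptide added. Fluorescence (ex 525/em 598 nm) read at start and after 30 min; difference gives rate.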
# PLK1 PBD inh – qHTS for Inhibitors of PLK1-PDB (polo-like kinase 1 - polo-box domain): Primary Screen; Serine/threonine-protein kinase PLK1 (Homo sapiens), P53350; Plk1 PBD binding of FITC phosphopeptide, fluorescence polarization; AID 720504, 2013; actives 2.8% (n = 360,000); Potency, µM, for the others: max response, negative = inhibition, usual class: inhibitors; further: series mostly up to about 57 µM; nearly all actives have a fitted effect of over 65% in size
# 12-LOX inh – Primary qHTS assay for inhibitors of human arachidonate 12S-lipoxygenase (ALOX12): Round 2. Polyunsaturated fatty acid lipoxygenase ALOX12 (Homo sapiens), P18054. purified 12hLO, xylenol orange hydroperoxide absorbance. Potency, µM (titrated, usually from 108 µM), without a hit: at the highest dose activity change, negative = inhibition, hits mostly inhibitors. actives 1.1% (n = 580,000). AID 1671190, 2021
#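 Hydroperoxide product was detected by ferrous iron/xylenol orange as the 573 to 405 nm absorbance ratio. Arachidonic acid at 40 uM (final) was turned over for 30 min at room temperature by 150 nM human 12hLO, pH 7.0 Hepes buffer, after 15 min compound preincubation.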
# * hit, by the source's call; ? = inconclusive; nt = no result shown; ! = a repeat was not active; [ ] = remark or other dose. Hits are enriched below; roughly 4.2% of the tested compounds scored in any of these assays. The call rests on the fitted dose curve; in most records, active means well fitted curve in the direction sought with a large enough effect; inconclusive means small, poorly fitted or top-dose-only effect, or another doubt; inactive means no such curve, though single readings can be large; an effect the other way counts as inactive or inconclusive. Unless noted, on the % scale 0 is the no-effect control and ±100 the full control effect; potency means the concentration at half of the fitted maximal effect.
SMILES,VDR inh,Sfp PPTase inh,PLK1 PBD inh,12-LOX inh
CCOc1ccc(C(=O)N2CCN(c3cc(-c4ccc(Cl)cc4)[nH]n3)CC2)cc1,nt,nt,nt,30%
O=S(=O)(/N=C(/NC(=S)Nc1ccccc1)c1ccccc1)c1ccc(Cl)cc1,?,45µM*,12µM*,40µM*
COc1ccc(C2=C(O)C(=O)N(CCc3ccccc3)C2c2ccc(C(=O)O)cc2)cc1 (centres undefined),nt,nt,nt,18µM*
COc1ccc(-c2nc(Cn3nnc(C(=O)Nc4ccc5c(c4)OCCO5)c3N)c(C)o2)cc1,nt,nt,nt,13%
CCN1/C(=C/c2sc(-c3ccccc3C)c[n+]2C)Sc2ccccc21,-11%,1%,-5%,?
Cc1ccc(NC(=S)c2nc3ccccc3s2)cc1,4%,14%,-15%,0%
CC(C)(C)c1csc(NNC(=O)c2ccc(Cl)cc2)n1,-3%,45µM*,?,?
Cc1ccnc(N/C=C(/Cl)C(=O)C(F)(F)F)c1,nt,nt,nt,40µM*
O=C(NCCCN1Cc2ccccc2C1)c1cccc(C2CCCNC2)c1 (centres undefined),nt,nt,nt,22%
CN(C)CCOCCOc1ccccc1-c1ccccc1,6%,79µM*,1%,?
O=C(O)Cn1ccc2cc(OCCc3cccc(-c4ccc(Cl)cc4)c3)cnc21,nt,nt,nt,45µM*
COc1cc(C(=O)/C=C/c2cc(Br)c(O)c(OC)c2)ccc1OCC(=O)O,nt,nt,nt,10µM*
COc1ccc(-n2nc(C3CCCN(C(=O)C4CC4)C3)[nH]c2=O)cc1 (centres undefined),nt,nt,nt,18µM*
ClCc1csc(N/N=C/c2cccs2)n1,nt,45µM*,nt,nt
N#Cc1ccccc1OCc1nnc(C(=O)N2CCC[C@@H]2c2nc3ccccc3[nH]2)n1-c1ccccc1,nt,nt,nt,14%
CN1CCN(S(=O)(=O)c2ccc(NC(=O)c3ccccc3F)cc2)CC1,3%,9%,-4%,0%
COc1cccc(NC2=CC(c3ccc(C(C)C)cc3)N(c3cccc(OC)c3)C2=O)c1 (centres undefined),20µM*,nt,nt,8%
CC(=O)c1sc(C(=O)O)c(-c2ccco2)c1-c1ccco1,-23%,18µM*,?,?
C=CCn1c(CCc2cc(C(C)(C)C)c(O)c(C(C)(C)C)c2)n[nH]c1=S,-6%,13%,-19%,35µM*
COc1cc(-c2nc3ccc(Cl)cn3c2Nc2ccc3c(c2)OCCO3)ccc1O,-2%,nt,nt,7.9µM*
O=S(=O)(c1ccc(F)cc1)N1CCN(CC(O)COCc2cccs2)CC1 (centres undefined),0%,-6%,-3%,?
COc1cc(/C=C/C(=O)c2ccccc2O)cc(OC)c1OC,32µM*,-13%,?,2%
O=[N+]([O-])c1ccc(S(=O)(=O)c2ccccc2)nc1,40µM*,50µM*,5.3µM*,-14%
O=C1c2ccccc2C(=O)C1c1ccc(Cl)cc1,-9%,17%,1%,-16%
COc1ccccc1OCc1ccc(C(=O)NCC(C)C)o1,1%,14%,-22%,-7%
SMILES,VDR inh,Sfp PPTase inh,PLK1 PBD inh,12-LOX inh
COc1cc2c(cc1OC)-c1cc(NC3CCCCCCC3)nc(=O)n1CC2,19%,0%,-1%,66%
COCCNC(=O)CN(C(=O)c1ccc(N2CCCC2)nc1)c1ccc(F)c(Cl)c1,-5%,6%,-1%,5%
CCC[C@H]1CN(c2ccc(Br)cc2)C(=O)[C@@H]1CC(=O)Nc1ccccc1,nt,nt,2%,-10%
COc1ccc(NC(=S)NCc2ccc(S(N)(=O)=O)cc2)c(OC)c1,-14%,32µM*,?,?
S=c1[nH]c2cc(Cl)ccc2s1,-4%,-6%,1.9µM*,45µM*!
CC1COc2ccccc2N1C(=O)c1ccccc1Cl (centres undefined),-1%,3%,-26%,14%
CC(=O)Nc1nc(C)c(-c2csc(Nc3ccc(O)cc3)n2)s1,89µM*,35µM*,-29%,nt
Cc1cc2c(cc1C)CSC(c1ccccc1OC(=O)c1cccc3ccccc13)SC2,nt,nt,nt,-15%

# Source: PubChem BioAssay
